Source: PubChem BioAssay (NCI)
About 79,000 compounds went through this panel and 15% of them were active in at least one assay; those are over-represented in the sample as a whole. Activity calls are given as the source filed them. Rule as the data show it: active = growth inhibition above about 70%; inactive = the rest.

Columns and labels:
[1] = NCI Yeast Anticancer Drug Screen. Data for the rad52 strain (AID 147);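 also: 0% = growth of vehicle-treated control cultures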; conditions: S. cerevisiae rad52 mutant growth inhibition, hits give high values
Outline: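 The repair-mutant yeast strain was incubated with compounds, then growth was read and inhibition derived relative to vehicle.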

[2] = NCI Yeast Anticancer Drug Screen. Data for the wt1 strain (AID 149);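 also: 0% = growth of vehicle-treated wt1 cultures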; conditions: S. cerevisiae wt1 strain (SPY 50644) growth inhibition, hits give high values
Outline: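 The wt1 strain was treated with compounds, and growth was compared with vehicle-treated cultures to give inhibition.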

[3] = NCI Yeast Anticancer Drug Screen. Data for the rad50EPP+ strain (AID 151);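 also: 0% = growth of vehicle-treated control cultures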; conditions: S. cerevisiae rad50 mutant strain, hits give high values
Outline: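 Vehicle-normalised growth inhibition; rad50EPP+ yeast strain, altered in DNA damage repair, compound-treated.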

[4] = NCI Yeast Anticancer Drug Screen. Data for the mgt1 strain (AID 153); conditions: S. cerevisiae mgt1 mutant growth inhibition, hits give high values
Outline: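 Vehicle-normalized growth inhibition is determined in mgt1 yeast, a strain selected for a defined alteration in DNA repair or cell cycle control.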

[5] = NCI Yeast Anticancer Drug Screen. Data for the rad50 strain (AID 155);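 also: 0% = growth of vehicle-only cultures of the same strain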; conditions: S. cerevisiae rad50 strain growth inhibition, hits give high values
Outline: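 Cells are treated with compound, grown, and their growth is then scored against vehicle-only cultures of the same repair-deficient yeast strain.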

[6] = NCI Yeast Anticancer Drug Screen. Data for the mec2-1 strain (AID 157); conditions: S. cerevisiae mec2-1 strain, hits give high values
Outline: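 Mutant yeast (mec2-1) grown with compound; growth inhibition relative to vehicle control reported.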

[7] = NCI Yeast Anticancer Drug Screen. Data for the rad14 strain (AID 159);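 also: 0% = growth of vehicle-treated control cultures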; conditions: S. cerevisiae rad14 strain growth inhibition, hits give high values
Outline: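 Readout: yeast growth inhibition, referenced to vehicle-only cultures. Strain bears a defined alteration in DNA damage repair.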

[8] = NCI Yeast Anticancer Drug Screen. Data for the sgs1 mgt1 strain (AID 161);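 also: 0% = growth of cultures given vehicle only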; conditions: S. cerevisiae sgs1 mgt1 strain, hits give high values
Outline: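 This yeast growth screen uses a strain with defined DNA-repair lesions; compound-treated growth is compared with vehicle-treated growth.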

[9] = NCI Yeast Anticancer Drug Screen. Data for the CLN2oe strain (AID 163);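 also: 0% = growth of vehicle-only control cultures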; conditions: S. cerevisiae CLN2oe strain, hits give high values
Outline: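 Compounds are applied to yeast harbouring a defined cell-cycle control change; reduced growth compared with vehicle-treated controls gives the value.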

[10] = NCI Yeast Anticancer Drug Screen. Data for the cln2 rad14 strain (AID 165);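 also: 0% = growth equal to vehicle treated cultures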; conditions: S. cerevisiae cln2 rad14 strain, hits give high values
Outline: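 Readout is yeast growth inhibition versus vehicle-treated controls, using a strain with cln2 and rad14 alterations exposed to compound.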

[11] = NCI Yeast Anticancer Drug Screen. Data for the bub3 strain (AID 167); conditions: S. cerevisiae bub3 mutant strain, hits give high values
Outline: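 Part of a panel of yeast mutants defective in DNA damage repair or cell cycle regulation. Each strain is grown with compound, and inhibition is calculated relative to solvent-treated cultures.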

[12] = NCI Yeast Anticancer Drug Screen. Data for the wt2 strain (AID 169);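 also: 0% = growth of vehicle-treated yeast cultures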; conditions: S. cerevisiae wt2 strain growth inhibition, hits give high values
Outline: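 Against vehicle-treated controls, the growth of yeast exposed to each compound was compared, and the inhibition was recorded.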

[13] = NCI Yeast Anticancer Drug Screen. Data for the mlh1 strain (AID 171);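 also: 0% = growth of vehicle-treated control cultures of the same strain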; conditions: S. cerevisiae mlh1 strain growth inhibition, hits give high values
Outline: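 Measured: yeast growth. Reference: vehicle-treated controls. Organism: strain with a defined alteration affecting DNA damage repair or cell cycle control, treated with compound.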

[14] = NCI Yeast Anticancer Drug Screen. Data for the sgs1 strain (AID 173);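 also: 0% = growth of vehicle-only control cultures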; conditions: S. cerevisiae sgs1 mutant, hits give high values
Outline: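 Each compound was added to cultures of the altered yeast strain. Growth was recorded, and inhibition was derived by comparison with vehicle controls.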

[15] = NCI Yeast Anticancer Drug Screen. Data for the mlh1 rad18 strain (AID 175); conditions: S. cerevisiae mlh1 rad18 strain growth inhibition, hits give high values
Outline: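 Genetically defined yeast (DNA repair-deficient) exposed to compounds; growth inhibition determined relative to vehicle.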

[16] = NCI Yeast Anticancer Drug Screen. Data for the rad18 strain (AID 177); conditions: S. cerevisiae rad18 mutant growth inhibition, hits give high values
Outline: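 Vehicle-treated cultures served as the baseline for scoring compound-induced growth inhibition in DNA-repair-mutant yeast.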

[17] = at 5.0 µM (retest, dose inferred, filed as 0.5)
[18] = at 50.0 µM (retest, dose inferred, filed as 5.0)

Measured: growth inhibition

CC(C)(C)c1cc([N+](=O)[O-])cc([N+](=O)[O-])c1O
active: [5]; [18] 100% | [5]; at 50.0 µM 78.8% | [6]; [18] 99% | [6]; at 50.0 µM 72.2% | [8]; at 50.0 µM 84.3% | [10]; at 50.0 µM 73.4% | [15]; [18] 100%
inactive: [1]; at 1.2 µM -11% | [1]; at 3.7 µM -17% | [1]; at 11.0 µM -1% | [1]; at 33.0 µM 17% | [1]; at 100.0 µM 33% | [2]; at 1.2 µM -16% | [2]; at 3.7 µM -23% | [2]; at 11.0 µM -7% | [2]; at 33.0 µM 12% | [2]; at 100.0 µM 38% | [3]; at 1.2 µM -54% | [3]; at 3.7 µM -54% | [3]; at 11.0 µM -44% | [3]; at 33.0 µM -25% | [3]; at 100.0 µM -13% | [4]; at 1.2 µM -52% | [4]; at 3.7 µM -34% | [4]; at 11.0 µM 21% | [4]; at 33.0 µM -11% | [4]; at 100.0 µM 43% | [5]; at 1.2 µM -24% | [5]; at 3.7 µM -26% | [5]; [17] 46% | [5]; at 11.0 µM -5% | [5]; at 33.0 µM 1% | [5]; at 100.0 µM 22% | [6]; at 1.2 µM -61% | [6]; at 3.7 µM -47% | [6]; [17] 66% | [6]; at 11.0 µM -25% | [6]; at 33.0 µM -8% | [6]; at 100.0 µM 7% | [7]; at 1.2 µM -19% | [7]; at 3.7 µM -12% | [7]; at 11.0 µM 6% | [7]; at 33.0 µM 26% | [7]; at 100.0 µM 29% | [8]; [17] 0% | [8]; [18] 38% | [9]; at 1.2 µM 9% | [9]; at 3.7 µM 1% | [9]; at 11.0 µM 12% | [9]; at 33.0 µM 25% | [9]; at 100.0 µM 28% | [10]; [17] 46% | [10]; [18] 21% | [11]; at 1.2 µM -17% | [11]; at 3.7 µM -15% | [11]; [17] -13% | [11]; at 11.0 µM -2% | [11]; at 33.0 µM 9% | [11]; [18] 39% | [11]; at 50.0 µM 68.6% | [11]; at 100.0 µM 21% | [12]; at 1.2 µM -35% | [12]; at 3.7 µM -29% | [12]; at 11.0 µM -11% | [12]; at 33.0 µM 23% | [12]; at 100.0 µM 47% | [13]; at 1.2 µM -38% | [13]; at 3.7 µM -33% | [13]; at 11.0 µM -4% | [13]; at 33.0 µM 10% | [13]; at 100.0 µM 42% | [14]; at 1.2 µM -20% | [14]; at 3.7 µM -8% | [14]; at 11.0 µM 15% | [14]; at 33.0 µM 40% | [14]; at 100.0 µM 46% | [15]; [17] 50% | [15]; at 50.0 µM 67.7% | [16]; at 1.2 µM -30% | [16]; at 3.7 µM -13% | [16]; at 11.0 µM -18% | [16]; at 33.0 µM 17% | [16]; at 100.0 µM 30%

CCC1(O)C(=O)OCc2c1cc1n(c2=O)Cc2cc3ccccc3nc2-1 (stereo not drawn)
inactive: [2]; at 1.2 µM -3% | [2]; at 3.7 µM 28% | [2]; at 11.0 µM 15% | [2]; at 33.0 µM 5% | [2]; at 100.0 µM 13% | [3]; at 1.2 µM 29% | [3]; at 3.7 µM 54% | [4]; at 1.2 µM -11% | [4]; at 3.7 µM -3% | [4]; at 11.0 µM -4% | [4]; at 33.0 µM -3% | [4]; at 100.0 µM 10% | [6]; at 1.2 µM -9% | [6]; at 3.7 µM -2% | [6]; [17] 21% | [6]; at 11.0 µM 23% | [6]; at 33.0 µM 36% | [7]; at 1.2 µM -4% | [7]; at 3.7 µM 7% | [7]; at 11.0 µM 5% | [7]; at 33.0 µM 12% | [7]; at 100.0 µM 24% | [8]; [17] 23% | [8]; [18] 56% | [8]; at 50.0 µM 47.5% | [9]; at 1.2 µM 12% | [9]; at 3.7 µM 26% | [9]; at 11.0 µM 33% | [9]; at 33.0 µM 18% | [9]; at 100.0 µM 41% | [10]; [17] 6% | [10]; [18] 27% | [10]; at 50.0 µM 19.3% | [11]; at 1.2 µM -14% | [11]; at 3.7 µM 9% | [11]; [17] 12% | [11]; at 11.0 µM -3% | [11]; at 33.0 µM 1% | [11]; [18] 27% | [11]; at 50.0 µM -24.9% | [11]; at 100.0 µM 10%
active: [1]; at 1.2 µM 73% | [1]; at 3.7 µM 92% | [1]; at 11.0 µM 95% | [1]; at 33.0 µM 94% | [1]; at 100.0 µM 95% | [3]; at 11.0 µM 70% | [3]; at 33.0 µM 75% | [3]; at 100.0 µM 86% | [5]; at 1.2 µM 74% | [5]; at 3.7 µM 91% | [5]; [17] 94% | [5]; at 11.0 µM 95% | [5]; at 33.0 µM 94% | [5]; [18] 96% | [5]; at 50.0 µM 86.2% | [5]; at 100.0 µM 94% | [6]; [18] 89% | [6]; at 50.0 µM 77.2% | [6]; at 100.0 µM 82%
